PubChem BioAssay AID1159580 (chemical genetic matrix, 2015)
Several values for one entry are separate records, joined by “and”; a condition that tells them apart may be missing. Identical values can stand only once. Among all 5,500 compounds or so, about 2,000 (36%) were called active. Roughly 18% stayed inconclusive and do not appear here. Cut-off read from the data, not from the text of the source: active = normalized growth mostly below about 0.91 (no sharp cut-off); inconclusive = no clear call, values can overlap the other calls; inactive = mostly above about 0.92. The list shows a part of the results.

Assay: chemical genetic growth profiling, strain panel (AID 1159580);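 note: tested at 20 µM; growth read once vehicle control cultures reached saturation at 30 °C; 1 = growth at the plate median or of vehicle wells; lower values mean less growth of the strain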
Details: S. cerevisiae deletion strains, growth OD

Measured: normalized growth

CC[C@@H](C(=O)C(C)[C@@H](O)[C@H](C)CCc1ccc(C)c(O)c1C(=O)O)C1OC(CC)(C2CC[C@](O)(CC)[C@H](C)O2)C[C@@H]1C (stereo partly drawn)
inactive: locus YAL013W, strain DEP1, stronger effect = lower value 1.05 | locus YAL021C, strain ccr4, stronger effect = lower value 1.03 | locus YAL026C, strain drs2, stronger effect = lower value 0.949 | locus YAL030W, strain snc1, stronger effect = lower value 1.06 | locus YBL061C, strain skt5, stronger effect = lower value 1.06 | locus YBR009C, strain hhf1, stronger effect = lower value 1.01 | locus YBR023C, strain chs3, stronger effect = lower value 1.06 | locus YBR229C, strain ROT2, stronger effect = lower value 1.04 | locus YBR231C, strain swc5, stronger effect = lower value 1.07 | locus YBR279W, strain paf1, stronger effect = lower value 1.06 | locus YCL011C, strain gbp2, stronger effect = lower value 1.06 | locus YCL016C, strain dcc1, stronger effect = lower value 1.05 | locus YCL029C, strain bik1, stronger effect = lower value 1.02 | locus YCL061C, strain MRC1, stronger effect = lower value 1.04 | locus YCR088W, strain abp1, stronger effect = lower value 1.07 | locus YDL005C, strain med2, stronger effect = lower value 1.08 | locus YDL035C, strain GPR1, stronger effect = lower value 0.978 | locus YDL040C, strain nat1, stronger effect = lower value 1.06 | locus YDL074C, strain BRE1, stronger effect = lower value 0.938 | locus YDL101C, strain DUN1, stronger effect = lower value 1.03 | locus YDL134C, strain PPH21, stronger effect = lower value 1.02 | locus YDL185W, strain tfp1, stronger effect = lower value 0.993 | locus YDL192W, strain arf1, stronger effect = lower value 1.01 | locus YDR001C, strain nth1, stronger effect = lower value 1.07 | locus YDR069C, strain doa4, stronger effect = lower value 1.02 | locus YDR101C, strain arx1, stronger effect = lower value 1.04 | locus YDR150W, strain NUM1, stronger effect = lower value 1.05 | locus YDR159W, strain sac3, stronger effect = lower value 0.996 | locus YDR162C, strain NBP2, stronger effect = lower value 1.01 | locus YDR195W, strain ref2 1.05 | locus YDR297W, strain sur2, stronger effect = lower value 1.05 | locus YDR318W, strain mcm21, stronger effect = lower value 1.01 | locus YDR334W, strain swr1, stronger effect = lower value 1.08 | locus YDR335W, strain msn5, stronger effect = lower value 1.08 | locus YDR388W, stronger effect = lower value 1.02 | locus YDR502C, strain sam2, stronger effect = lower value 1 | locus YEL003W, strain gim4, stronger effect = lower value 1.04 | locus YEL037C, strain rad23, stronger effect = lower value 1.07 | locus YEL061C, strain CIN8 (second series), stronger effect = lower value 1.08 | locus YEL061C, strain CIN8, stronger effect = lower value 1.02 | locus YER015W, strain faa2, stronger effect = lower value 1.06 | locus YER016W, strain bim1, stronger effect = lower value 1.05 | locus YER110C, stronger effect = lower value 1.02 | locus YER111C, strain swi4, stronger effect = lower value 1.07 | locus YER155C, strain BEM2 (second series), stronger effect = lower value 1.04 | locus YER167W, strain BCK2, stronger effect = lower value 1.02 | locus YFR010W, strain ubp6, stronger effect = lower value 1.06 | locus YGL078C, strain dbp3, stronger effect = lower value 0.998 | locus YGL086W, strain mad1, stronger effect = lower value 1.05 | locus YGL167C, strain pmr1, stronger effect = lower value 1.07 | locus YGL173C, strain kem1, stronger effect = lower value 1.04 | locus YGL240W, strain doc1, stronger effect = lower value 1.03 | locus YGL248W, strain PDE1, stronger effect = lower value 1.02 | locus YGL253W, strain hxk2, stronger effect = lower value 1.06 | locus YGR135W, strain pre9, stronger effect = lower value 0.981 | locus YGR252W, strain gcn5, stronger effect = lower value 0.967 | locus YHR013C, strain ard1, stronger effect = lower value 1.1 | locus YHR027C, strain rpn1, stronger effect = lower value 1.07 | locus YHR030C, strain SLT2, stronger effect = lower value 1.03 and 0.969 | locus YHR079C, strain IRE1 (second series), stronger effect = lower value 1.02 | locus YHR079C, strain IRE1, stronger effect = lower value 0.944 | locus YHR094C, strain hxt1, stronger effect = lower value 1.03 | locus YHR129C, strain ARP1, stronger effect = lower value 1.04 | locus YHR142W, strain chs7, stronger effect = lower value 1.08 | locus YHR200W, strain rpn10, stronger effect = lower value 1.02 | locus YIL066C, strain RNR3, stronger effect = lower value 1.02 | locus YIL073C, strain SPO22, stronger effect = lower value 0.988 | locus YIL125W, strain kgd1, stronger effect = lower value 1 | locus YIR030C, strain dcg1, stronger effect = lower value 1.03 | locus YJL092W, strain hpr5, stronger effect = lower value 1.06 | locus YJL095W, strain BCK1 (second series), stronger effect = lower value 1.06 | locus YJL095W, strain BCK1, stronger effect = lower value 1.02 and 0.976 | locus YJL115W, strain asf1, stronger effect = lower value 1.06 | locus YJL129C, strain trk1, stronger effect = lower value 0.976 | locus YJL134W, strain LCB3, stronger effect = lower value 1.04 | locus YJL154C, strain vps35, stronger effect = lower value 1.06 | locus YJL164C, strain tpk1, stronger effect = lower value 1.03 | locus YJL166W, strain qcr8, stronger effect = lower value 1.06 | locus YJL168C, strain set2, stronger effect = lower value 1.04 | locus YJL187C, strain SWE1 (second series), stronger effect = lower value 1.03 | locus YJL187C, strain SWE1, stronger effect = lower value 1.06
active: locus YBR021W, strain FUR4, stronger effect = lower value 1.16 [resistant] | locus YBR171W, strain sec66, stronger effect = lower value 1.12 [resistant] | locus YCL069W, strain vba3, stronger effect = lower value 1.08 [resistant] | locus YDR137W, strain rgp1, stronger effect = lower value 1.24 [resistant] | locus YDR392W, strain spt3, stronger effect = lower value 0.732 | locus YER155C, strain BEM2, stronger effect = lower value 1.13 [resistant] | locus YGL227W, strain vid30, stronger effect = lower value 1.09 [resistant]
